Here are results for 28 compounds from PubChem BioAssay AID1494157 (National Center for Advancing Translational Sciences (NCATS), 2020).

Results filed as inconclusive are left out. Activity calls are given as the source filed them. The call rests on the fitted dose curve.

This experiment can be described thus: Confirmatory qHTS for inhibitors of MERS-S pseudo-typed particle cell entry. The note with it: MERS-S pseudotyped particle entry, luciferase reporter; series mostly up to 57.1 µM.
For the compound `CCCCCCCCCCCCCC[n+]1ccc(C)cc1`, the Potency was 2.41 µM (active).
In the case of `C[C@]12CC[C@H](O)C[C@H]1CCC1C2CC[C@]2(C)[C@@H](c3ccc(=O)oc3)C[C@H]3O[C@]132` (stereo partly drawn), the Potency is 3.83 µM (active).
`OCCN1CCN(CC/C=C2/c3ccccc3Sc3ccc(C(F)(F)F)cc32)CC1`: the Potency is 12.1 µM (active).
For `Oc1c(Cl)cc(Cl)c(Cl)c1Cc1c(O)c(Cl)cc(Cl)c1Cl`, the Potency was 0.857 µM (active).
With `Cc1nn(C)c2c1C(c1ccccc1F)=NCC(=O)N2C`, the Potency is 10.8 µM (active).
As to `Cc1oncc1C(=O)Nc1ccc(C(F)(F)F)cc1`, the Potency entry was “inactive”.
With `COc1cc(N)c(Cl)cc1C(=O)NC1CCN(CCCOc2ccc(F)cc2)CC1OC` (stereo not drawn), the Potency was 15.2 µM (active).
Regarding `COc1cc2c(cc1Cc1cccc(Cl)c1F)c(=O)c(C(=O)O)cn2[C@H](CO)C(C)C`, the Potency is 0.304 µM (active).
On to `COC(=O)C1=C(C)NC(C)=C(C(=O)OCC(C)C)C1c1ccccc1[N+](=O)[O-]` (stereo not drawn), for which the Potency is 19.2 µM (active).
`O=C(Nc1ccc([N+](=O)[O-])cc1Cl)c1cc(Cl)ccc1O`: the Potency was 0.857 µM (active).
As to `Cc1cc(-n2c(=O)[nH]c(=O)n(C)c2=O)ccc1Oc1ccc(S(=O)(=O)C(F)(F)F)cc1`, the Potency is 6.81 µM (active).
As to `C=CC1(C)CC(=O)C2(O)C(C)(O1)C(OC(C)=O)C(OC(=O)CCN(C)C)C1C(C)(C)CCC(O)C12C` (stereo not drawn), the Potency result was “inactive”.
Take `CN1CCN(CCC=C2c3ccccc3Sc3ccc(S(=O)(=O)N(C)C)cc32)CC1`: the Potency is 6.07 µM (active).
The figure for `C=C1c2c(Cl)ccc(O)c2C(O)=C2C(=O)[C@@]3(O)C(O)=C(C(N)=O)C(=O)[C@@H](N(C)C)[C@@H]3[C@@H](O)[C@H]12` is 19.2 µM (active); for `CC(C)C(=O)Oc1ccc(CO)cc1[C@H](CCN(C(C)C)C(C)C)c1ccccc1` it is 19.2 µM (active); for `CN(C)CC/C=C1\c2ccccc2Sc2ccc(Cl)cc21` it is 8.57 µM (active).
The figure for `c1ccc2c(c1)Sc1ccccc1N2CC1CN2CCC1CC2` (stereo not drawn) is 12.1 µM (active).
Consider `CC[C@@H]([C@H](C)O)n1ncn(-c2ccc(N3CCN(c4ccc(OC[C@@H]5CO[C@@](Cn6cncn6)(c6ccc(F)cc6F)C5)cc4)CC3)cc2)c1=O`, for which the Potency is 7.64 µM (active).
The figure for `C[n+]1c2cc(N)ccc2cc2ccc(N)cc21` (tested in a mixture with another compound) is 1.92 µM (active); for `N#CC(c1ccc(Cl)cc1)c1c(Cl)cc(-n2ncc(=O)[nH]c2=O)cc1Cl` (stereo not drawn) it is 7.64 µM (active).
For `Nc1nc(Cl)nc2c1ncn2C1CC(O)C(CO)O1` (stereo not drawn), the Potency is 12.1 µM (active).
Take `CO[C@@]12[C@H](COC(N)=O)C3=C(C(=O)C(C)=C(N)C3=O)N1C[C@@H]1N[C@@H]12`: the Potency is 0.961 µM (active).
Turning to `COc1cccc2c1C(=O)c1c(O)c3c(c(O)c1C2=O)C[C@@](O)(C(C)=O)C[C@@H]3O[C@H]1C[C@H](N)[C@H](O)[C@H](C)O1`, the Potency was 3.83 µM (active).
Take `CN1CCC(=C2c3ccccc3C=Cc3ccccc32)CC1`: the Potency is 19.2 µM (active).
Turning to `CCCCc1oc2ccccc2c1C(=O)c1cc(I)c(OCCN(CC)CC)c(I)c1`, the Potency is 10.8 µM (active).
With `C=C(C)[C@H]1Cc2c(ccc3c2O[C@@H]2COc4cc(OC)c(OC)cc4[C@@H]2C3=O)O1`, the Potency is 0.0136 µM (active).
For the compound `Nc1ccn([C@@H]2O[C@H](CO)[C@@H](O)C2(F)F)c(=O)n1`, the Potency is 0.215 µM (active).
Consider `CC(CN(C)C)CN1c2ccccc2CCc2ccccc21` (stereo not drawn), for which the Potency was 17.1 µM (active).
